Data from PubChem BioAssay.
Values without a mark were called inactive.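 The calls were made as follows: active = RAM network inhibition above 8.4% in each of two replicates, 3 SD over the compound average; inconclusive = above 8.4% inhibition in only one replicate; inactive = 8.4% inhibition or less in each replicate.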

assay: RAM signaling pathway blockade in yeast – S. cerevisiae, Pdr1DBD-CYC8 efflux-inhibited sensitized strain, primary screen (AID 1298);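 also: 0% = DMSO untreated cells without growth and 100% = 10 µM 1-NA-PP1 full growth; higher means more yeast growth rescued from 5-FOA killing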; settings: S. cerevisiae cbk1-as DSE1-URA3 strain, 5-FOA growth OD615, 2 d; at 50 µM; hits give high values

Row | Structure (SMILES) | RAM network inhibition
1 | COc1ccccc1N=Cc1c(O)n(C)c(=O)n(C)c1=O | 2.71%
2 | COc1ccc(N2C(=O)CC(N3CC=C(c4ccccc4)CC3)C2=O)cc1 (stereo not given) | 4.45%
3 | Cc1ccc2occ(CN3CC4CC(C3)c3cccc(=O)n3C4)c(=O)c2c1 (stereo not given) | 1.61%
4 | Cc1cc(OCC(=O)OC(C)(C)C)c2c3c(c(=O)oc2c1)CCC3 | 5.46%
5 | O=C(c1ccccc1)c1cn(CC(=O)N2CCCC2)c2ccccc12 | 4.67%
6 | CC12CN3CC(C)(CN(C1)P3(=O)Oc1ccccc1)C2=O (stereo not given) | 3.62%
7 | COc1ccc(C2C(C(=O)N3CCC4(CC3)OCCO4)c3cc(OC)c(OC)cc3C(=O)N2C)cc1 (stereo not given) | 0.93%
8 | c1ccc2sc(C3CCCNC3)nc2c1 (stereo not given) | 0.56%
9 | CCOC(=O)C1CCN(/C=C2/C(=O)NC(=O)N(c3ccc(OCC)cc3)C2=O)CC1 | 1.16%
10 | c1cncc(C2CCCCN2Cc2ccc3c(c2)OCO3)c1 (stereo not given) | 4.3%
11 | COc1cc2c(cc1OC)-c1c(OC)c(OC)cc3c1C(C2)N(C)CC3 (stereo not given) | 6.23%
12 | O=C(O)c1cc2ccccc2oc1=O | 1.06%
13 | O=c1c2ccccc2nc(-c2ccco2)n1-c1ccccn1 | 3.37%
14 | Cc1cccnc1-n1c(-c2ccco2)nc2ccccc2c1=O | -0.22%
15 | Nc1ccc(S(=O)(=O)N2CC3CC(C2)c2cccc(=O)n2C3)cc1 (stereo not given) | 0.37%
16 | O=C(CN1CC(c2ccccc2)CC1=O)Nc1cccc(F)c1 (stereo not given) | 4.67%
17 | CN(C)C1(c2nnnn2-c2ccc(Cl)cc2)CCCCC1 | 3.64%
18 | O=c1cccc2n1CC1CC2CN(Cc2ccc3c(c2)OCO3)C1 (stereo not given) | -0.2%
19 | O=C(Nc1ccccc1OC(=O)N1CCCCC1)N1CCCCC1 | 3.27%
20 | CCOC(=O)c1c(C)n(Cc2ccco2)c2ccc(OC)cc12 | 3.6%

Row | Structure (SMILES) | RAM network inhibition
21 | Cc1cc(Br)ccc1N1C(=O)CC(=O)NC1=O | 0.67%
22 | O=C(O)C1CN2CCC1CC2 (stereo not given) | -0.77%
23 | O=C(Cc1ccccc1)Oc1cccc(N2C(=O)CCC2=O)c1 | 3.42%
24 | CCOc1ccc(-n2c(CC)nc3ccccc3c2=O)cc1 | 3.89%
25 | CCOc1ccccc1C1SCC(=O)Nc2c1c(=O)[nH]n2C(CC)CC (stereo not given) | 0.37%
26 | C=Cn1ccnc1P(=S)(c1ccn(C)c1)c1nccn1C=C | 1.45%
27 | O=c1cccc2n1CC1CC2CN(C(c2ccccc2)c2sc3ncnn3c2O)C1 (stereo not given) | 1.32%
28 | O=c1c2ccccc2nc(-c2cccs2)n1-c1cnccn1 | 2.35%
29 | C=Cn1ccnc1P(=S)(c1c(C)nn(-c2ccccc2)c1C)c1nccn1C=C | 5.43%
30 | O=C(CN1CC(c2ccccc2)CC1=O)Nc1ccc(F)cc1 (stereo not given) | 0.85%
31 | Cc1ccnc(-n2c(C)nc3ccccc3c2=O)c1 | -0.81%
32 | CCCCCn1c(=O)c(C(=O)Nc2ccncc2)c(O)c2ccccc21 | -1.36%
33 | C=Cn1ccnc1P(=S)(c1cc(N(CC)CC)ns1)c1nccn1C=C | 2.27%
34 | O=C1CC(=O)N(c2ccc(Cl)cc2Cl)C(=O)N1 | 1.94%
35 | COc1ccc(CC2C(=O)NC(=O)N(c3ccccc3)C2=O)c(OC)c1 (stereo not given) | 0.67%
36 | O=C(c1ccc2c(c1)OCO2)N1CCC2(CC1)OCCO2 | -1.11%
37 | CCOC(=O)C1SC2(C(F)(F)C(F)F)CC1(O)c1c(c(OC)c3occc3c1OC)O2 (stereo not given) | 6.2%
38 | CN1CC=C(c2c[nH]c3ccccc23)CC1 | -1.66%
39 | CC12CN3CC(C)(CN(C1)C3c1ccco1)C2=O (stereo not given) | 2.07%
40 | COc1cc(CN2CC3CC(C2)c2cccc(=O)n2C3)cc(OC)c1OC (stereo not given) | 0.85%
